These results are taken from PubChem BioAssay (NCATS).

The structures appear in SMILES notation. Inconclusive results are not listed. A call without a number means that no potency is given here. A number with no mark means an inactive call. Active and inactive are the calls of the source. Calls follow the shape of the full dose curve; tested in HEK293 reporter line.

The assay is described as follows: qHTS for Inhibitors of the Functional Ribonucleoprotein Complex (vRNP) of Lassa (LASV) Arenavirus: LASV Primary Screen - GLuc reporter signal (AID 1347082). Also: nearly all actives have a fitted effect of over 60% in size. The settings on record: LASV minigenome vRNP, Gaussia luciferase reporter; series mostly up to 57.5 µM. A general note: In qHTS, concentration-response curves come from the screen itself.
`Cc1cn([C@@H]2O[C@H](CO)[C@@H](O)[C@H]2F)c(=O)[nH]c1=O`: the Potency entry is “inactive”.

For the compound `Cc1cc(CC(=O)O)c(C)n1-c1ccc(Cl)cc1`, the Potency result is “inactive”.

As for `CCCCCC[C@@H](CCC)C(=O)O`, the Potency result was “inactive”.

Take `COc1nccnc1NS(=O)(=O)c1ccc(N)cc1`: the Potency result was “inactive”.

Take `O=S(=O)(O)c1cc(I)c(O)c2ncccc12`: the Potency entry is “inactive”.

Consider `Oc1cccc(O)c1`, for which the Potency result is “inactive”.

With `CN(C)CCN1CCN(c2cccc(Cl)c2)C1=O`, the Potency entry is “inactive”.

On to `Cc1cccc(C)c1NC(=O)CN(CC(=O)O)CC(=O)O`, for which the Potency entry is “inactive”.

Regarding `CCCCNC(=O)NS(=O)(=O)c1ccc(N)cc1`, the Potency result was “inactive”.

In the case of `NC[C@H]1O[C@H](O[C@H]2[C@H](O[C@@H]3O[C@H](CO)[C@@H](O)[C@H]3O)C(O)[C@H](N)C[C@@H]2N)[C@H](N)[C@@H](O)[C@@H]1O` (stereo partly drawn), the activity change, negative = inhibition is -1.42% [at 11.5 µM].

Turning to `CC(=O)[C@@]1(O)CC[C@H]2[C@@H]3C[C@H](C)C4=CC(=O)C=C[C@]4(C)[C@@]3(F)[C@@H](O)C[C@@]21C`, the Potency result is “inactive”.

For the compound `CCCCCCCCCCCCCCCC(=O)O`, the Potency entry is “inactive”.

Consider `CO[C@@H]1[C@@H](OC(N)=O)[C@@H](O)[C@H](Oc2ccc3c(O)c(NC(=O)c4ccc(O)c(CC=C(C)C)c4)c(=O)oc3c2C)OC1(C)C`, for which the Potency result was “inactive”.

Regarding `Cc1cc(C)c(NC(=O)CN(CC(=O)O)CC(=O)O)c(C)c1Br`, the Potency entry is “inactive”.

Turning to `CC(C(=O)O)c1ccc(/C=C2\CCCCC2=O)cc1` (stereo not drawn), the Potency entry was “inactive”.

Regarding `N=C(N)N`, the Potency result was “inactive”.

With `Cc1ccc(O)c2ncccc12`, the Potency entry is “inactive”.

Consider `NS(=O)(=O)c1cc(C(=O)NN2C[C@H]3[C@H]4CCC(C4)[C@H]3C2)ccc1Cl`, for which the Potency result is “inactive”.
